# From PubChem BioAssay (EPA / NIEHS)
# The source made the active and inactive calls. How the source made its calls: active means hit-call score of the fitted dose curve at least 0.9, where 1 is the maximum; inactive means score below 0.9.
# Assays:
# Conditions in all cases: mRNA level, 48 h; actives raise or lower the signal
# [1] = read-out: 3-Hydroxy-3-Methylglutaryl-CoA Synthase 2 (HMGCS2), HMGCS2 (gene 3158); experiment: LTEA_HepaRG_HMGCS2: Life Technologies and Expression Analysis (LTEA) Assay for 3-Hydroxy-3-Methylglutaryl-CoA Synthase 2 (HMGCS2) using HepaRG (AID 2283504)
# Procedure, shortened: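 Differentiated human HepaRG cells were exposed in duplicate for 48 h in serum-free induction medium to eight concentrations (top 100 uM, half-log steps, 0.5% DMSO). HMGCS2 mRNA was quantified by TaqMan qRT-PCR, normalised to ACTB, GAPDH and POLR2A, then fitted bidirectionally against DMSO.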
# [2] = read-out: HGF (gene 3082); experiment: LTEA_HepaRG_HGF: Life Technologies and Expression Analysis (LTEA) Assay for Hepatocyte Growth Facto (HGF) using HepaRG (AID 2283505)
# Procedure, shortened: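 Differentiated human HepaRG cells in serum-free induction medium were exposed in duplicate for 48 h to eight concentrations (top 100 uM, half-log steps, 0.5% DMSO). HGF mRNA was quantified by qRT-PCR, normalized to ACTB, GAPDH and POLR2A.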
# [3] = read-out: Insulin Like Growth Factor 1 (IGF1), IGF1 (gene 3479); experiment: LTEA_HepaRG_IGF1: Life Technologies and Expression Analysis (LTEA) Assay for Insulin Like Growth Factor 1 (IGF1) using HepaRG (AID 2283506)
# Procedure, shortened: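 qRT-PCR readout of IGF1 mRNA, normalized to three housekeeping genes, after 48 h chemical exposure of HepaRG cells. Concentrations: 8-point half-log series, top 100 uM, 0.5% DMSO vehicle. Gain or loss fitted against DMSO baseline.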
# [4] = read-out: Intercellular Adhesion Molecule 1 (ICAM1), ICAM1 (gene 3383); experiment: LTEA_HepaRG_ICAM1: Life Technologies and Expression Analysis (LTEA) Assay for Intercellular Adhesion Molecule 1 (ICAM1) using HepaRG (AID 2283507)
# Procedure, shortened: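 Differentiated HepaRG cells in serum-free induction medium were exposed in duplicate for 48 h to eight half-log concentrations up to 100 uM in 0.5% DMSO. Transcript levels were measured by qRT-PCR normalized to ACTB, GAPDH and POLR2A; bidirectional fits relative to DMSO.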
# [5] = read-out: Insulin-like growth factor-binding protein 1 (IGFBP1), IGFBP1 (gene 3484); experiment: LTEA_HepaRG_IGFBP1: Life Technologies and Expression Analysis (LTEA) Assay for Insulin-like growth factor-binding protein 1 (IGFBP1) using HepaRG (AID 2283508)
# Procedure, shortened: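 Differentiated human HepaRG cells in serum-free induction medium were exposed in duplicate for 48 h to eight concentrations, top 100 uM with half-log dilutions, in 0.5% DMSO. Transcript levels came from qRT-PCR normalised to ACTB, GAPDH and POLR2A, fitted bidirectionally against DMSO.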
# [6] = read-out: Interleukin 6 (IL6), IL6 (gene 3569); experiment: LTEA_HepaRG_IL6: Life Technologies and Expression Analysis (LTEA) Assay for Interleukin 6 (IL6) using HepaRG (AID 2283509)
# Procedure, shortened: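 Transcript levels, normalized to three housekeeping genes, were quantified by qRT-PCR after 48 h chemical treatment of HepaRG cells. Eight-point half-log series from 100 uM in 0.5% DMSO, duplicates. Fitted both directions against DMSO baseline.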
# [7] = read-out: Interleukin 6 Receptor (IL6R), IL6R (gene 3570); experiment: LTEA_HepaRG_IL6R: Life Technologies and Expression Analysis (LTEA) Assay for Interleukin 6 Receptor (IL6R) using HepaRG (AID 2283510)
# Procedure, shortened: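 HepaRG, 48 h exposure, 8-pt half-log series, top 100 uM, 0.5% DMSO vehicle, duplicates. Read-out: TaqMan qRT-PCR of IL6R transcript, housekeeping-gene normalized. Gain or loss fitted relative to DMSO baseline.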
# [8] = read-out: Potassium channel subfamily K member 1 (KCNK1), KCNK1 (gene 3775); experiment: LTEA_HepaRG_KCNK1: Life Technologies and Expression Analysis (LTEA) Assay for Potassium channel subfamily K member 1 (KCNK1) using HepaRG (AID 2283511)
# Procedure, shortened: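 KCNK1 transcript measured by TaqMan qRT-PCR against three housekeeping genes, after HepaRG cells were treated 48 h with eight half-log concentrations (top 100 uM, 0.5% DMSO). Curves fitted bidirectionally relative to vehicle.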
# [9] = read-out: Keratin 19 (KRT19), KRT19 (gene 3880); experiment: LTEA_HepaRG_KRT19: Life Technologies and Expression Analysis (LTEA) Assay for Keratin 19 (KRT19) using HepaRG (AID 2283512)
# Procedure, shortened: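 Differentiated human HepaRG cells, plated 48 h, were exposed in duplicate for 48 h in serum-free induction medium to eight half-log concentrations up to 100 uM in 0.5% DMSO. KRT19 mRNA was quantified by qRT-PCR, normalized to ACTB, GAPDH and POLR2A, and fitted bidirectionally versus DMSO.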
# [10] = read-out: JUN Transcription Factor, JUN (gene 3725); experiment: LTEA_HepaRG_JUN: Life Technologies and Expression Analysis (LTEA) Assay for JUN Transcription Factor using HepaRG (AID 2283513)
# Procedure, shortened: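 HepaRG, 48 h exposure, 8-pt half-log series top 100 uM, 0.5% DMSO, duplicate. JUN mRNA by qRT-PCR (Fluidigm), housekeeping-normalized (ACTB/GAPDH/POLR2A); bidirectional curve fit vs DMSO baseline.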
# [11] = read-out: Lipase C (LIPC), LIPC (gene 3990); experiment: LTEA_HepaRG_LIPC: Life Technologies and Expression Analysis (LTEA) Assay for Lipase C (LIPC) using HepaRG (AID 2283514)
# Procedure, shortened: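 LIPC expression was quantified by qRT-PCR against three housekeeping genes (ACTB, GAPDH, POLR2A). Differentiated human HepaRG cells received eight half-log doses (top 100 uM, 0.5% DMSO) in duplicate for 48 h; fitting bidirectional relative to DMSO.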
# [12] = read-out: Lipoprotein lipase (LPL), LPL (gene 4023); experiment: LTEA_HepaRG_LPL: Life Technologies and Expression Analysis (LTEA) Assay for Lipoprotein lipase (LPL) using HepaRG (AID 2283515)
# Procedure, shortened: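 LPL transcript levels quantified by TaqMan qRT-PCR against three housekeeping genes after 48 h chemical treatment of HepaRG cells. Eight-point half-log series from 100 uM in 0.5% DMSO, tested in duplicate; bidirectional fitting versus vehicle.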
# [13] = read-out: MicroRNA 122 (MIR122), gene 406906; experiment: LTEA_HepaRG_MIR122: Life Technologies and Expression Analysis (LTEA) Assay for MicroRNA 122 (MIR122) using HepaRG (AID 2283516); further: the transcript read is the microRNA miR-122
# Procedure, shortened: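 qRT-PCR read-out (TaqMan, Fluidigm array), normalized to three housekeeping genes; HepaRG cells dosed 48 h at 8 concentrations up to 100 uM in 0.5% DMSO, duplicate; gain or loss fitted against DMSO baseline.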
# [14] = read-out: matrix metalloproteinase-10 (MMP10), MMP10 (gene 4319); experiment: LTEA_HepaRG_MMP10: Life Technologies and Expression Analysis (LTEA) Assay for matrix metalloproteinase-10 (MMP10) using HepaRG (AID 2283517)
# Procedure, shortened: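 Expression measured by TaqMan qRT-PCR with ACTB/GAPDH/POLR2A normalisation after 48 h chemical exposure of HepaRG cells. Eight half-log concentrations, top 100 uM, 0.5% DMSO vehicle, duplicates; gain or loss fitted against vehicle.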
# [15] = read-out: MYC, MYC (gene 4609); experiment: LTEA_HepaRG_MYC: Life Technologies and Expression Analysis (LTEA) Assay for MYC using HepaRG (AID 2283518)
# Procedure, shortened: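 Differentiated human HepaRG cells, plated 48 h then switched to serum-free induction medium, were exposed in duplicate for 48 h to 8-point half-log series up to 100 uM in 0.5% DMSO. MYC mRNA measured by qRT-PCR, normalized to ACTB/GAPDH/POLR2A.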
# [16] = read-out: matrix metalloproteinase-3 (MMP3), MMP3 (gene 4314); experiment: LTEA_HepaRG_MMP3: Life Technologies and Expression Analysis (LTEA) Assay for matrix metalloproteinase-3 (MMP3) using HepaRG (AID 2283519)
# Procedure, shortened: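 Fluidigm-based TaqMan qRT-PCR, normalized to ACTB, GAPDH and POLR2A and fitted bidirectionally versus 0.5% DMSO, measured transcript levels. Treatment: duplicate 48 h exposures of HepaRG cells, ~100,000/well, to eight half-log concentrations topping at 100 uM.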
# [17] = read-out: Paternally Expressed 10 (PEG10), PEG10 (gene 23089); experiment: LTEA_HepaRG_PEG10: Life Technologies and Expression Analysis (LTEA) Assay for Paternally Expressed 10 (PEG10) using HepaRG (AID 2283520);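 on AC50: PEG10 transcript by qRT-PCR normalised to ACTB GAPDH and POLR2A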
# Procedure, shortened: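 qRT-PCR read-out: PEG10 mRNA normalised to three housekeeping genes, fitted bidirectionally against 0.5% DMSO vehicle. HepaRG cells received test chemicals for 48 h in serum-free induction medium, 8 points, top 100 uM, half-log steps.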
# [18] = read-out: Protein phosphatase 2A (PPP2R4), PTPA (gene 5524); experiment: LTEA_HepaRG_PPP2R4: Life Technologies and Expression Analysis (LTEA) Assay for Protein phosphatase 2A (PPP2R4) using HepaRG (AID 2283522)
# Procedure, shortened: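 HepaRG, 48 h exposure, 8-pt half-log series from 100 uM, 0.5% DMSO vehicle, duplicates. Readout: PPP2R4 mRNA, Fluidigm qRT-PCR, housekeeping-normalized. Bidirectional curve fit vs DMSO baseline.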
# [19] = read-out: Phosphatase and tensin (PTEN), PTEN (gene 5728); experiment: LTEA_HepaRG_PTEN: Life Technologies and Expression Analysis (LTEA) Assay for Phosphatase and tensin (PTEN) using HepaRG (AID 2283523)
# Procedure, shortened: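 Read-out: TaqMan qRT-PCR of PTEN transcript, normalized to three housekeeping genes, fitted in both directions against 0.5% DMSO. Differentiated human HepaRG cultures received chemicals for 48 h, eight-point half-log series topping at 100 uM.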
# [20] = read-out: Nuclear factor NF-kappa-B p105 subunit (Homo sapiens) (UniProt P19838); experiment: LTEA_HepaRG_NFKB1: Life Technologies and Expression Analysis (LTEA) Assay for Nuclear Factor Kappa B Subunit 1 (NFKB1) using HepaRG (AID 2283521);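 further: TaqMan qRT-PCR transcript normalised to ACTB GAPDH and POLR2A housekeeping genes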
# Procedure, shortened: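 Human HepaRG cells receive eight half-log concentrations, highest 100 uM, for 48 h. NFKB1 expression is then quantified by qRT-PCR and analysed for up- or down-regulation relative to 0.5% DMSO vehicle.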
# Chain of Nuclear factor NF-kappa-B p105 subunit (Homo sapiens) (P19838 whole entry, looked up): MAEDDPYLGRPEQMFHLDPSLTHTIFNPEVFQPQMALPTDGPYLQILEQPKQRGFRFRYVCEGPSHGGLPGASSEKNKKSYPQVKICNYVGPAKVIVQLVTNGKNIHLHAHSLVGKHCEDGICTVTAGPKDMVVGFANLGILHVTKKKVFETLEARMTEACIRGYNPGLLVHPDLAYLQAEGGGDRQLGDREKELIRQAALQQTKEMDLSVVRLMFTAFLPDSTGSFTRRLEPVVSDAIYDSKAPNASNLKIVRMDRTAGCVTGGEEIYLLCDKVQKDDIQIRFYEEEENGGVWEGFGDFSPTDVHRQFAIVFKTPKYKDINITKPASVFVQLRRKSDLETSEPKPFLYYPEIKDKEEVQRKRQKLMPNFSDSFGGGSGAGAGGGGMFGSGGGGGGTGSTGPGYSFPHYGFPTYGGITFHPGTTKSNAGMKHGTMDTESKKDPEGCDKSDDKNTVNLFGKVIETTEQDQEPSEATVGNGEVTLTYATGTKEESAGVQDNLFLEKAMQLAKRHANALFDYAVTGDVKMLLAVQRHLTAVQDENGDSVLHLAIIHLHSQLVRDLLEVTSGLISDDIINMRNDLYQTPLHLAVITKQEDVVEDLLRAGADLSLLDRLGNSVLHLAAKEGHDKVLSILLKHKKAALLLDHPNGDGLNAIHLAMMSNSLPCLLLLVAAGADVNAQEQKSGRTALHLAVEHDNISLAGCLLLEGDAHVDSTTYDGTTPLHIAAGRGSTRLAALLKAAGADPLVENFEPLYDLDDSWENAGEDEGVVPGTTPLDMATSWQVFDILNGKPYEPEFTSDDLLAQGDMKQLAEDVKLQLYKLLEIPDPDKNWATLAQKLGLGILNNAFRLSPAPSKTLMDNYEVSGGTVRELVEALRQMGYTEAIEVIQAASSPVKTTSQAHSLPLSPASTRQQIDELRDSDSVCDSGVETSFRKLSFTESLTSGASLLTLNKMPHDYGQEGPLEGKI
smiles,measurement,setting,value
CCOc1ccc2[nH]cc(C(=O)NCc3ccccc3)c(=O)c2n1,outcome,[1],inactive
same,outcome,[2],inactive
same,AC50,[3],15.8 µM (active)
same,outcome,[4],inactive
same,outcome,[5],inactive
same,outcome,[6],inactive
same,outcome,[7],inactive
same,outcome,[8],inactive
same,AC50,[9],12.1 µM (active)
same,outcome,[10],inactive
same,outcome,[11],inactive
same,outcome,[12],inactive
same,outcome,[13],inactive
same,outcome,[14],inactive
same,outcome,[15],inactive
same,outcome,[16],inactive
same,AC50,[17],50 µM (active)
same,outcome,[18],inactive
same,outcome,[19],inactive
Cc1ncc([C@@H](CCCCCCc2ccc3c(n2)NCCC3)CC(=O)O)cn1,outcome,[1],inactive
same,outcome,[2],inactive
same,outcome,[3],inactive
same,outcome,[4],inactive
same,outcome,[5],inactive
same,outcome,[6],inactive
same,outcome,[7],inactive
same,outcome,[8],inactive
same,outcome,[9],inactive
same,outcome,[10],inactive
same,outcome,[11],inactive
same,AC50,[12],0.382 µM (active)
same,outcome,[13],inactive
same,outcome,[14],inactive
same,outcome,[15],inactive
same,AC50,[16],0.145 µM (active)
same,outcome,[17],inactive
same,outcome,[18],inactive
same,outcome,[19],inactive
O=C(O)c1cccc(C(=O)O)c1,outcome,[1],inactive
same,outcome,[2],inactive
same,outcome,[3],inactive
same,outcome,[4],inactive
same,outcome,[5],inactive
same,outcome,[6],inactive
same,outcome,[7],inactive
same,outcome,[8],inactive
same,outcome,[9],inactive
same,outcome,[10],inactive
same,outcome,[11],inactive
same,outcome,[12],inactive
same,outcome,[13],inactive
same,outcome,[14],inactive
same,outcome,[15],inactive
same,outcome,[16],inactive
same,outcome,[17],inactive
same,outcome,[18],inactive
same,outcome,[19],inactive
CCN(CC)C(=S)SSC(=S)N(CC)CC,outcome,[1],inactive
same,outcome,[3],inactive
same,outcome,[4],inactive
same,outcome,[5],inactive
same,outcome,[6],inactive
same,outcome,[7],inactive
same,outcome,[8],inactive
same,outcome,[9],inactive
same,outcome,[10],inactive
same,outcome,[11],inactive
same,outcome,[12],inactive
same,outcome,[13],inactive
same,outcome,[14],inactive
same,outcome,[15],inactive
same,outcome,[16],inactive
same,outcome,[17],inactive
same,outcome,[20],inactive
same,outcome,[18],inactive
same,outcome,[19],inactive
